This is part of a sample that, as a whole, favours compounds with a hit. Of some 83,000 tested, about 20% had one in any assay.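 Single-dose data. Exposure time 48 hours. Values below 10 considered active.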 Values without a mark were called inactive. Active and inactive are the calls of the source.

Some test systems named below: SK-MEL-2 melanoma; EKVX NSCLC; SN12C renal; UO-31 renal; TK-10 renal; ACHN renal; CAKI-1 renal; A498 renal; CCRF-CEM leukemia; MOLT-4 leukemia; SR leukemia; OVCAR-8 ovarian; OVCAR-5 ovarian; OVCAR-4 ovarian; SK-OV-3 ovarian; IGROV1 ovarian; OVCAR-3 ovarian; HS 578T breast; NCI/ADR-RES ovarian; RPMI-8226 leukemia.
Common to all, as to assay: NCI-60 one-dose screen, 48 h (100 = growth as untreated, 0 = no growth, -100 = all killed)
Settings in all cases: 10 µM unless noted

For `CC(C)(C)c1cc(-c2cc(-c3ccccc3)[nH]c(=O)c2C#N)cc(C(C)(C)C)c1`, the growth in the experiment on SK-MEL-2 melanoma is 94.4%; in the experiment with EKVX NSCLC, 34.2%; in the experiment with SN12C renal, 30.7%; in the experiment with UO-31 renal, 24.2%; in the experiment with TK-10 renal, 27.6%; with ACHN renal, 23.3%. Also, the growth was -11.5% (active) with CAKI-1 renal; 21.5% with A498 renal; 68.9% in the experiment on CCRF-CEM leukemia; 70.9% with MOLT-4 leukemia; 43.4% in the experiment with SR leukemia; 7.14% (active) with OVCAR-8 ovarian. Further, the growth is 45.9% in the experiment on OVCAR-5 ovarian; 5.22% (active) with OVCAR-4 ovarian; 43.7% in the experiment with SK-OV-3 ovarian; 35.1% in the experiment with IGROV1 ovarian; 27.1% with OVCAR-3 ovarian; -3.49% (active) in the experiment with HS 578T breast. Moreover, in the experiment with NCI/ADR-RES ovarian, the growth was 25.9%.

Take `Fc1ccc(Nc2nnc(-c3c[nH]c4ccccc34)o2)cc1`: the growth in the experiment on SK-MEL-2 melanoma is 96.7%; with EKVX NSCLC, 56.5%; in the experiment with SN12C renal, 56.2%; with UO-31 renal, 44.4%; with TK-10 renal, 123%; in the experiment with ACHN renal, 77.5%. The growth in the experiment on CAKI-1 renal was 67.8%; in the experiment on A498 renal, 133%; in the experiment on CCRF-CEM leukemia, 16.3%; with MOLT-4 leukemia, 29.6%; in the experiment with SR leukemia, 70.4%; in the experiment with OVCAR-8 ovarian, 85.5%. Besides, the growth was 105% in the experiment with OVCAR-5 ovarian; 81.1% in the experiment on OVCAR-4 ovarian; 83.6% with SK-OV-3 ovarian; 50.8% with IGROV1 ovarian; 107% in the experiment with OVCAR-3 ovarian; 82% with HS 578T breast. Moreover, the growth in the experiment with NCI/ADR-RES ovarian was 74.6%.

`Cc1ccc(-c2cc(-c3ccccc3)[nH]c(=O)c2C#N)cc1`: the growth is 95.5% with SK-MEL-2 melanoma; 82.8% with EKVX NSCLC; 86.5% with SN12C renal; 73.2% in the experiment on UO-31 renal; 95.1% in the experiment on TK-10 renal; 79.1% in the experiment with ACHN renal. The growth was 81.9% in the experiment with CAKI-1 renal; 84.8% in the experiment on A498 renal; 76.7% in the experiment on CCRF-CEM leukemia; 91.3% in the experiment with MOLT-4 leukemia; 73.3% in the experiment on SR leukemia; 93.5% in the experiment on OVCAR-8 ovarian. The growth in the experiment on OVCAR-5 ovarian is 109%; in the experiment on OVCAR-4 ovarian, 94.1%; with SK-OV-3 ovarian, 107%; in the experiment with IGROV1 ovarian it was 91.9%; in the experiment with OVCAR-3 ovarian, 98.4%; in the experiment on HS 578T breast it was 84.6%. In addition, in the experiment with NCI/ADR-RES ovarian, the growth is 82.3%.

Consider `CN(C)CCCNC(=S)Nc1ccc(/C=C/c2ccc(Cl)cc2)cc1`, for which the growth with SK-MEL-2 melanoma was -85.4% (active); with EKVX NSCLC, -35.1% (active); in the experiment with SN12C renal, -100% (active); in the experiment on UO-31 renal, -95.8% (active); with TK-10 renal it was -87.9% (active); with ACHN renal, -97.6% (active). Besides, the growth is -77.3% (active) with CAKI-1 renal; -47.7% (active) in the experiment with A498 renal; 0.54% (active) in the experiment on MOLT-4 leukemia; -1.02% (active) in the experiment on SR leukemia; 3.25% (active) in the experiment on RPMI-8226 leukemia; -40.8% (active) with OVCAR-8 ovarian. For the same compound, the growth in the experiment on OVCAR-5 ovarian is -99.6% (active); in the experiment on OVCAR-4 ovarian, -68.2% (active); with SK-OV-3 ovarian, -56.9% (active); with IGROV1 ovarian it was -70.4% (active); with OVCAR-3 ovarian it was 23.6%; in the experiment with HS 578T breast it was 11.7%. For the same compound, the growth in the experiment with NCI/ADR-RES ovarian is -43.6% (active).

Take `COC(=O)c1cc(C(=O)C(Br)Br)n2c1ccc1c3ccccc3ccc12`: the growth with SK-MEL-2 melanoma is 104%; in the experiment with EKVX NSCLC it was 43.3%; in the experiment on SN12C renal it was 53.3%; in the experiment on UO-31 renal, 37.8%; in the experiment with TK-10 renal it was 65.3%; with ACHN renal, 36.2%. The growth is 58.3% with CAKI-1 renal; 121% in the experiment with A498 renal; 35.6% in the experiment on CCRF-CEM leukemia; 22.9% in the experiment on MOLT-4 leukemia; 13.6% in the experiment with SR leukemia; 54.6% in the experiment on RPMI-8226 leukemia. In addition, the growth is 64.4% with OVCAR-5 ovarian; 75.4% in the experiment on SK-OV-3 ovarian; 32.1% with IGROV1 ovarian; 77% in the experiment with OVCAR-3 ovarian; 44.3% with HS 578T breast; 70.3% with NCI/ADR-RES ovarian.

With `COc1ccc(-c2cc(C)nc3[nH]c(=O)sc23)cc1`, the growth in the experiment on SK-MEL-2 melanoma is 100%; in the experiment on EKVX NSCLC, 89.5%; with SN12C renal, 43.2%; with UO-31 renal, 3.27% (active); with TK-10 renal it was 17.1%; with ACHN renal, 31.9%. Also, the growth in the experiment on CAKI-1 renal was 40.5%; in the experiment with A498 renal it was 6.1% (active); in the experiment with CCRF-CEM leukemia, 81.5%; in the experiment with MOLT-4 leukemia, 86.8%; in the experiment on SR leukemia, 75.5%; with RPMI-8226 leukemia it was 69.4%. Besides, the growth in the experiment with OVCAR-5 ovarian was 80.4%; in the experiment with OVCAR-4 ovarian it was 2.45% (active); with SK-OV-3 ovarian, 55.9%; in the experiment on OVCAR-3 ovarian, 67.1%; in the experiment with HS 578T breast it was 48.2%; in the experiment with NCI/ADR-RES ovarian, 62.4%.

As for `Cc1cc(N=C(N)c2ccccc2)ccc1OCCCCCCCCn1ccnc1`, the growth is -28.2% (active) in the experiment on SK-MEL-2 melanoma; 20.7% with EKVX NSCLC; 12.7% in the experiment with SN12C renal; -30.2% (active) with UO-31 renal; 32.9% in the experiment on TK-10 renal; 9.56% (active) with ACHN renal. Moreover, the growth with CAKI-1 renal is 20.2%; with A498 renal it was 64.6%; in the experiment with CCRF-CEM leukemia it was 12.3%; in the experiment with MOLT-4 leukemia, 14.1%; with SR leukemia, 0.698% (active); with OVCAR-5 ovarian, 1.47% (active). Besides, the growth in the experiment on OVCAR-4 ovarian is 37.5%; in the experiment on SK-OV-3 ovarian, 16.7%; with IGROV1 ovarian it was 6.54% (active); in the experiment with HS 578T breast, 13.6%.

On to `COc1ccc([C@H]2C(C(=O)c3ccc(Cl)cc3)C3(N[C@@H]2c2ccccc2)C(=O)Nc2ccccc23)cc1` (stereo partly specified), for which the growth in the experiment on SK-MEL-2 melanoma is -29.6% (active); in the experiment with EKVX NSCLC it was 21.6%; in the experiment on SN12C renal, 6.41% (active); in the experiment with UO-31 renal, 13.2%; in the experiment on TK-10 renal, 43.4%; in the experiment on ACHN renal it was 11.2%. Besides, the growth with CAKI-1 renal is 14%; with A498 renal it was 40.2%; in the experiment on CCRF-CEM leukemia, 45.8%; with MOLT-4 leukemia it was 18.9%; with RPMI-8226 leukemia, 10.4%; with OVCAR-8 ovarian, 32.7%. Moreover, the growth in the experiment on OVCAR-5 ovarian is 50.5%; in the experiment on OVCAR-4 ovarian it was 31.1%; in the experiment on SK-OV-3 ovarian, 72.5%; with IGROV1 ovarian, 35.6%; with HS 578T breast, 53.7%; in the experiment on NCI/ADR-RES ovarian, 12.2%.

Source of the values: PubChem BioAssay (NCI).
